Screening results deposited in PubChem by The Scripps Research Institute Molecular Screening Center.
The list is not random: actives were taken first. Their share in the collection is about 1.8%.
GSTO1 inh: blocks human GSTO1 in RBBP9 counter-screen | P78417 | recombinant GSTO1, activity-based probe fluorescence polarization | inhibition, % at 5.96 µM | actives 1.1% (n = 300,000) | AID 1974;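 active = inhibition above the campaign mean inhibition plus 3 SD, cut at about 35% in these data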
Target sequence (P78417 whole entry, looked up): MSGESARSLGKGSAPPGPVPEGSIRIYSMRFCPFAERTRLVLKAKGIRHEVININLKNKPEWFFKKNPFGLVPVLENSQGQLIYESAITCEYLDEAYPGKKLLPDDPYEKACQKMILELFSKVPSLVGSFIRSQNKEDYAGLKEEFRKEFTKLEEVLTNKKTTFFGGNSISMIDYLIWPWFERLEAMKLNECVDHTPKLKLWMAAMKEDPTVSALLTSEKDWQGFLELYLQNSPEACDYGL
PME-1 primary: blocks human protein phosphatase methylesterase 1; Q9Y570; recombinant PME-1, FP-Rh probe fluorescence polarization; inhibition, % at 5.9 µM; actives 0.53% (n = 320,000); AID 2130;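 active = inhibition above the campaign mean of all compounds plus 3 SD, cut at about 26% in these data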;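 also: competitive labeling of PME-1 active site by serine hydrolase directed probe; inhibitors block probe labeling so polarization falls and inhibition rises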
Target sequence (Q9Y570 whole entry, looked up): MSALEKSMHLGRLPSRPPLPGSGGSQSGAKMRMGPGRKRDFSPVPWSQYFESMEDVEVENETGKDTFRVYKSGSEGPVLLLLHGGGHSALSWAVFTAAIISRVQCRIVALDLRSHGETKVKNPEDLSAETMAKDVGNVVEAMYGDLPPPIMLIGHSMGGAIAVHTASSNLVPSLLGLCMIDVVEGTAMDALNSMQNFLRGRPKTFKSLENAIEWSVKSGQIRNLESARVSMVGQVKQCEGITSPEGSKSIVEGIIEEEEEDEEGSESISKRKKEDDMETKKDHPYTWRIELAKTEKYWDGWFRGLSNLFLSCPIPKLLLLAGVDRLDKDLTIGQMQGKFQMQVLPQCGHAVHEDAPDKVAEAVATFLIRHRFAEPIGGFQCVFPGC
LYPLA1 counter: blocks human lysophospholipase 1, a PME1 counter-screen | recombinant LYPLA1, FP-Rh probe fluorescence polarization | inhibition, % at 5.9 µM | actives 0.16% (n = 320,000) | AID 2174;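 active = inhibition above the mean of all tested compounds plus 3 SD, set per campaign, cut at about 14% in these data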;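 also: inhibitors block serine hydrolase probe labeling of LYPLA1 so polarization falls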
PAD4 FP inh: blocks human protein arginine deiminase 4; Q9UM07; AID 485272; recombinant PAD4, RCA probe fluorescence polarization; actives 0.41% (n = 330,000); inhibition, % at 6.36 µM;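 active = percent inhibition above a cutoff equal to the mean of all tested compounds plus 3 SD, cut at about 15% in these data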
Fam108B counter: blocks mouse Fam108B hydrolase in RBBP9 counter-screen. actives 0.33% (n = 300,000). AID 1947. recombinant Fam108B, FP-Rh probe fluorescence polarization. inhibition, % at 9.51 µM;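 active = inhibition above the screen mean inhibition plus 3 SD, computed separately per campaign, cut at about 18% in these data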;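 also: inhibitors lower polarization as less probe binds the enzyme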
LYPLA2 inh: counter-screen for PME1 inhibitors: inhibitors of human LYPLA2; actives 0.38% (n = 320,000); recombinant LYPLA2, FP-Rh probe fluorescence polarization; inhibition, % at 5.9 µM; O95372;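 active = inhibition above the screen-wide mean plus 3 SD, limit set per campaign, cut at about 26% in these data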
Fam108b confirm: Fam108b (mouse) hydrolase inhibition, confirmation assay; shares compounds with Fam108B counter; recombinant Fam108b, FP-Rh probe fluorescence polarization; inhibition, % at 9.51 µM; actives 44% (n = 930); AID 1978;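 active = inhibition above a limit from the primary screen, the mean over all compounds plus 3 SD, cut at about 19% in these data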;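 also: inhibitors free the probe so polarization falls as inhibition rises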
Fam108b ABPP HTS: inhibits mouse Fam108b in gel-based ABPP; shares compounds with Fam108B counter; recombinant Fam108b, fluorophosphonate probe; inhibition, % at 20 µM; actives 44% (n = 260); in the data active = inhibition above about 40%
GSTO1 confirm: GSTO1 (human) inhibition, confirmation. shares compounds with GSTO1 inh. recombinant GSTO1, probe fluorescence polarization. inhibition, % at 5.96 µM. actives 54% (n = 2,400);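 active = inhibition above the primary screen's cutoff, its mean inhibition plus 3 SD, cut at about 35% in these data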;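 also: loss of polarization as inhibitors block binding of rhodamine sulfonate ester activity probe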
LYPLA1 conf: counter-screen for PME1 inhibitors: confirmation of human LYPLA1 inhibitors. shares compounds with LYPLA1 counter. recombinant LYPLA1, FP-Rh probe fluorescence polarization. inhibition, % at 5.9 µM. actives 69% (n = 480). AID 2233;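 active = mean inhibition across replicates above the hit cutoff set in the primary screen, cut at about 15% in these data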;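 also: loss of FP-Rh probe labeling of LYPLA1 seen as lower polarization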
LYPLA2 conf: LYPLA2 (human) inhibition, confirmation counter-screen | shares compounds with LYPLA2 inh | recombinant LYPLA2, FP-Rh probe fluorescence polarization | inhibition, % at 5.9 µM | actives 72% (n = 1,100) | AID 2232;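 active = mean inhibition across replicates above the hit cutoff set in the primary screen, cut at about 26% in these data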;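 also: blocked labeling of the enzyme by serine hydrolase FP-Rh probe lowers polarization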
PAD4 FP conf: PAD4 (human) inhibition, confirmed; AID 488796; recombinant PAD4, RCA probe fluorescence polarization; inhibition, % at 6.36 µM; actives 28% (n = 1,200); shares compounds with PAD4 FP inh;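 active = mean inhibition across replicates above the hit cutoff set by the earlier primary screen, cut at about 15% in these data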;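 also: inhibitors block active-site labeling by the probe so polarization falls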
Of the large screens only hits and unclear results are named; the others gave an inactive call (follow-up assays come after a bar, where shown).

COCCCNc1c2c3c(cccc3[nH]c1=O)C(=O)c1ccccc1-2	GSTO1 inh 79.5, PME-1 primary 124.4, LYPLA1 counter 105.4, PAD4 FP inh 135.0, Fam108B counter 106.2, LYPLA2 inh 126.1 | Fam108b confirm 131.5 | Fam108b ABPP HTS inactive | GSTO1 confirm 91.6 | LYPLA1 conf 100.8 | LYPLA2 conf 96.9 | PAD4 FP conf 151.3
CC1(OC(=O)C2CCCC2)C(=O)C=C2C=C(c3ccsc3)N(Cc3ccc4c(c3)OCO4)C=C2C1=O (stereo unspecified)	none
O=c1[nH]c(Nc2ccccc2)cc2ccccc12	GSTO1 inh 80, PAD4 FP inh 65, Fam108B counter 24 | Fam108b confirm 37 | Fam108b ABPP HTS inactive | GSTO1 confirm 47 | PAD4 FP conf 18
O=C(NCc1nc2ccccc2[nH]1)C1=C[C@@H](c2ccc(C(F)(F)F)cc2)C[C@@H](OCc2ccc(CO)cc2)O1	none
Oc1ccc(N=Cc2ccc(-c3cccs3)s2)cc1	GSTO1 inh 81.7, PME-1 primary 51.4, PAD4 FP inh 17.7, Fam108B counter 27.7, LYPLA2 inh 29.2 | Fam108b confirm 61.8 | Fam108b ABPP HTS inactive | GSTO1 confirm inactive | LYPLA2 conf inactive | PAD4 FP conf inactive
CCN(CC)C(=O)C1c2ccccc2Oc2ccccc21	GSTO1 inh 44, PME-1 primary 70, LYPLA1 counter 58, PAD4 FP inh 80, Fam108B counter 47, LYPLA2 inh 72 | Fam108b confirm inactive | GSTO1 confirm inactive | LYPLA1 conf inactive | LYPLA2 conf inactive | PAD4 FP conf inactive
COCc1cc(/C=N\NC(=O)Cc2ccc(OC)cc2)ccc1OC	none
COc1ccc2noc3c2c1C(=O)c1ccccc1-3	PME-1 primary 26.4, LYPLA1 counter 25.4, PAD4 FP inh 142.6, Fam108B counter 20.5, LYPLA2 inh 28.6 | Fam108b confirm 23.1 | LYPLA1 conf 21.0 | LYPLA2 conf inactive | PAD4 FP conf 144.1
O=C(O)CSc1cc(NS(=O)(=O)c2ccc(Br)cc2)c2ccccc2c1O	GSTO1 inh 90.3, PME-1 primary 29.8, PAD4 FP inh 31.0, Fam108B counter 22.3, LYPLA2 inh 37.5 | Fam108b confirm inactive | GSTO1 confirm 81.5 | LYPLA2 conf inactive | PAD4 FP conf inactive
CCn1c(-c2ccccc2)c(C(=O)CCl)c2ccccc21	GSTO1 inh 60, PAD4 FP inh 21 | GSTO1 confirm 76 | PAD4 FP conf 42
COC(=O)c1cc(S(=O)(=O)N2CCN(Cc3ccccc3)CC2)c[nH]1	none
CSc1nc2ccc3nc(NC(=O)c4ccc(C)cc4)sc3c2s1	none
COc1ccc(N=C2NC(=O)S/C2=C\c2ccc(N(C)C)cc2)cc1	PME-1 primary 47.0, LYPLA1 counter 28.1, PAD4 FP inh 35.9, Fam108B counter 31.6, LYPLA2 inh 33.5 | Fam108b confirm 27.7 | LYPLA1 conf 27.5 | LYPLA2 conf inactive | PAD4 FP conf 47.5
O=c1cc(-c2ccc(F)cc2)[nH][nH]1	GSTO1 inh 41, PAD4 FP inh 59 | GSTO1 confirm inactive | PAD4 FP conf inactive
Cc1ccc(-n2nc(C)c3c2OC(N)=C(C#N)C3c2ccc(C)o2)cc1 (stereo unspecified)	GSTO1 inh 48 | GSTO1 confirm inactive
CC(=O)NC1=C(Nc2ccc(N(C)C)cc2)C(=O)c2ccccc2C1=O	GSTO1 inh 46, PAD4 FP inh 17 | GSTO1 confirm inactive | PAD4 FP conf inactive
CNc1ccc2c3c(cccc13)C(=O)N(C)C2=O	GSTO1 inh 40.1, PME-1 primary 77.1, LYPLA1 counter 58.7, PAD4 FP inh 94.7, Fam108B counter 62.0, LYPLA2 inh 82.2 | Fam108b confirm 47.1 | Fam108b ABPP HTS inactive | GSTO1 confirm inactive | LYPLA1 conf 47.1 | LYPLA2 conf 59.0 | PAD4 FP conf 86.3
Nc1ccc(O)c2c1C(=O)c1ccccc1C2=O	GSTO1 inh 49.1, PME-1 primary 56.3, LYPLA1 counter 50.0, PAD4 FP inh 48.7, Fam108B counter 53.0, LYPLA2 inh 61.6 | Fam108b confirm 49.5 | Fam108b ABPP HTS inactive | GSTO1 confirm 37.2 | LYPLA1 conf 36.4 | LYPLA2 conf 58.8 | PAD4 FP conf 41.0
O=[N+]([O-])c1cc(Cl)cc(C=NNC(=S)Nc2ccc(S(=O)(=O)N3CCOCC3)cc2)c1O	none (no result: GSTO1 inh, PME-1 primary, LYPLA1 counter, PAD4 FP inh, Fam108B counter, LYPLA2 inh) | Fam108b ABPP HTS inactive
N#Cc1c(NC(=O)c2ccc(Br)o2)n(-c2ccccc2)c2nc3ccccc3nc12	GSTO1 inh 73.7, PAD4 FP inh 36.3, Fam108B counter 32.8 | Fam108b confirm 33.7 | Fam108b ABPP HTS inactive | GSTO1 confirm 85.0 | PAD4 FP conf 19.9
COc1ccc(-c2[nH]n(-c3ccc([N+](=O)[O-])cc3)c(=O)c2C=NCc2ccc(F)cc2)cc1	none
CCN(CC(=O)Nc1ccc(OC)cc1)C(=O)c1cc(S(=O)(=O)N2CCOCC2)ccc1N1CCCC1	none
Cc1cc(Cl)ccc1OCCCC(=O)NNC(=O)c1ccccc1O	none
CC1OC(Nc2cccc3ccccc23)C(O)C(O)C1O (stereo unspecified)	GSTO1 inh 49 | GSTO1 confirm inactive
O=C1c2cccc3c(O)ccc(c23)C(=O)N1c1ccc(Cl)cc1	PME-1 primary 36.6, LYPLA1 counter 20.4, PAD4 FP inh 33.7, Fam108B counter 20.3, LYPLA2 inh 33.1 | Fam108b confirm inactive | LYPLA1 conf 15.5 | LYPLA2 conf inactive | PAD4 FP conf 31.1
CCOC(=O)c1ccccc1NC(=O)c1ccccc1SC	none
CCc1ccc(S(=O)(=O)/N=C2/C=C(Sc3ncn[nH]3)C(=O)c3ccccc32)cc1	GSTO1 inh 83, PME-1 primary 37, PAD4 FP inh 37, Fam108B counter 54, LYPLA2 inh 40 | Fam108b confirm 57 | GSTO1 confirm 89 | LYPLA2 conf 47 | PAD4 FP conf 22
Cc1cccc(N2C(=O)CC(Sc3nnc(C)s3)C2=O)c1 (stereo unspecified)	none
O=C(NCCS(=O)(=O)N1CCC2(CC1)OCCO2)c1ccccc1	none
Cc1ccccc1S(=O)(=O)c1c(C)cc(-c2ccccc2)[nH]c1=O	none
Cc1c(Cl)cccc1NC(=O)CSC(N)=O	none
CC(OC(=O)c1ccccc1C(=O)N(C)c1ccccc1)C(=O)Nc1ccc(C(N)=O)cc1 (stereo unspecified)	none
Cc1onc(-c2ccccc2)c1C(=O)NNC(=O)c1ccccc1	none (no result: GSTO1 inh, Fam108B counter)
COC(=O)CCCC1=CC2=CC(=O)C(C)(OC(=O)C3CCCC3)C(=O)C2=CO1 (stereo unspecified)	none
